A selection: hits, their analogues and other compounds. The true share with any hit is near 1%.
EBV gp42 inh = blocks Epstein-Barr virus glycoprotein 42 binding. Q1HVG2. Fluorescence polarization binding assay, mP read-out. inhibition, % (tested at 21.74 µM). actives 0.42% (n = 220,000); in the data active = inhibition above about 50%
Target sequence (Q1HVG2 whole entry, looked up): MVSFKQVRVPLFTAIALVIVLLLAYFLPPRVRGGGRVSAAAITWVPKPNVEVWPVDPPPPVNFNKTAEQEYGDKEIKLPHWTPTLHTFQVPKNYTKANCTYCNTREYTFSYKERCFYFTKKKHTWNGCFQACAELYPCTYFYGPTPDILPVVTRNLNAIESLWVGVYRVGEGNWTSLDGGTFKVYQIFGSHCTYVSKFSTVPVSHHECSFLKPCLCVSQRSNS
MEX-5 binding = C. elegans MEX-5 TCR-2 RNA binding activity. Q9XUB2. MEX-5/FITC-TCR2 RNA binding, fluorescence polarization; stronger effect = lower value. activity score (negative = inhibition of binding), % at 10 µM. actives 0.38% (n = 300,000);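 active = inhibition past about -25% in most replicates, and total fluorescence under double the plate's negative control median, limit read from the data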;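 note: 0% = DMSO and -100% = 5 µM competing unlabeled TCR2 RNA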
EBNA-1 inh = blocks EBNA-1 binding to DNA; EBNA-1 DNA binding, fluorescence polarization; inhibition, % at 14.8 µM; actives 0.34% (n = 300,000); in the data active = inhibition above about 28%
ZTA counter = ZTA (EBV) inhibition in EBNA-1 counter-screen | ZTA-DNA binding, fluorescence polarization | inhibition, % at 11 µM | actives 0.15% (n = 320,000); in the data active = inhibition above about 33%
Target sequence (P03206 whole entry, looked up): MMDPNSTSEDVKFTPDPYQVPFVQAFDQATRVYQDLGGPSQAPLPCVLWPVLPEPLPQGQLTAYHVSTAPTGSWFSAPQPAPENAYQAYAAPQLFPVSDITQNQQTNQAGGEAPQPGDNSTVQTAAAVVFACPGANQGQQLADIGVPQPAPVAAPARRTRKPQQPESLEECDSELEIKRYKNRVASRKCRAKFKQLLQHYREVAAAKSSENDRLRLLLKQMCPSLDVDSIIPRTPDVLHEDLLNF
EBNA-1 inh conf = EBNA-1 (EBV) inhibition, confirmation. shares compounds with EBNA-1 inh. Recombinant EBNA-1 DBD, Cy5-DNA fluorescence polarization. inhibition, % at 14.8 µM. actives 35% (n = 830);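 active = mean inhibition across replicates above a set limit taken from the earlier primary screen, cut at about 28% in these data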;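 note: plate controls were EBNA-1 protein with DMSO for no effect and wells lacking EBNA-1 for full effect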
ZTA counter trip = counter-screen for EBNA-1 inhibitors: Epstein-Barr virus ZTA inhibitors, triplicate | Zta-ZRE DNA binding, Cy5 fluorescence polarization | inhibition, % at 11.1 µM | AID 2328 | shares compounds with EBNA-1 inh | 830 tested, under 10 active;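 active = mean inhibition over triplicates above a set limit taken from the primary EBNA-1 screen, cut at about 37% in these data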;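 note: purified full length Zta protein with Cy5 labeled ZRE DNA probe; 0% = Zta with DMSO and 100% = wells lacking Zta protein; inhibitors lower polarization by freeing the labeled DNA probe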
An asterisk follows results filed as active; . = no result given.

SMILES	EBV gp42 inh	MEX-5 binding	EBNA-1 inh	ZTA counter	EBNA-1 inh conf	ZTA counter trip
CC1CN(C(=O)CCC(=O)NCc2ccc(Cl)cc2)c2ccccc2S1 (stereo not given)	.	0	3	-15	.	.
COc1ccccc1CCNC(=O)c1ccc(Br)s1	.	2	13	1	.	.
COc1ccc(CC2(CO)CCN(Cc3ccc(NC(C)=O)cc3)CC2)cc1	4	2	46*	4	0	5
COc1ccc(CN2CC(C(=O)N3CCOCC3)CC2=O)cc1 (stereo not given)	-8	1	47*	-3	-13	-26
COc1ccc(C(=O)/C=C/Nc2ccc(S(=O)(=O)Nc3cc(OC)nc(OC)n3)cc2)c(OC)c1	.	-15	0	-2	.	.
Cc1cc(S(=O)(=O)Nc2ccc3cn[nH]c3c2)c(C)cc1Cl	.	-2	-15	-16	.	.
CCCN1Cc2cccc(C(=O)Nc3ccc(-c4nc5ccccc5[nH]4)cc3)c2C1=O	-12	0	58*	-6	51*	3
O=C(CSCc1ccc(Cl)cc1)N/N=C/c1ccc(OCC(=O)Nc2ccccc2)cc1	-4	3	52*	8	29*	1
Cc1ccc(C2CC(c3cccs3)=NN2C(=O)CSc2nc(=O)n3cc(C)ccc3n2)cc1 (stereo not given)	.	2	42*	-4	2	7
CCOC(=O)C1=C(COC(=O)CCNS(=O)(=O)c2ccc(NC(C)=O)cc2)NC(=O)NC1C (stereo not given)	.	1	-3	9	.	.
CC1CCN(S(=O)(=O)c2ccc(NC(=O)Cn3nnc(-c4ccccc4)n3)cc2)CC1	0	1	30*	19	5	-15
NS(=O)(=O)c1ccc(NC(=O)COC(=O)/C(=C/c2cccs2)c2cccs2)cc1	-20	-2	64*	10	60*	13
CC(=O)c1ccc(NC(=O)c2cccc(N3C(=O)c4ccccc4C3=O)c2)cc1	.	-1	4	-1	.	.
CN(C(=S)Oc1ccc(C(=O)Nc2ccccc2)cc1)c1ccccc1	5	-1	5	-13	.	.
COc1ccc2cc(/C=N/NC(=O)CN(c3ccccc3)S(=O)(=O)c3ccccc3)c(Cl)nc2c1	-73	-3	35*	-4	7	-10
Cc1ccccc1NC(=O)Cc1nc(COC(=O)c2cc(Cl)ccc2O)cs1	.	-3	33*	-7	10	5
O=C(CCCOc1ccccc1)Nc1ccc2c(c1)OCCO2	-12	0	-6	-13	.	.
Cc1ccc2nc(-c3cccc(NC(=O)c4ccc5c(c4)OCCO5)c3)oc2c1	-19	-4	35*	19	23	7
O=C(CNC(=O)c1ccc(-c2ccccc2)cc1)OCc1c(F)cccc1Cl	-18	-2	44*	-17	76*	-12
COc1cc(C(=O)OCC(=O)NC(N)=O)cc(CN2C(=O)c3ccccc3C2=O)c1OC	.	2	5	-3	.	.
Cc1ccc(OCC(=O)Nc2sc3c(c2C#N)CC(C)(C)NC3(C)C)cc1	-17	1	0	6	.	.
O=C1CCC(C(=O)N2CCc3ccccc3C2)CN1CCCN1CCOCC1 (stereo not given)	.	-6	-3	-8	.	.
CCCCn1c(N)c(N(CCOC)C(=O)COC(=O)COc2ccccc2C#N)c(=O)[nH]c1=O	.	-4	-17	-5	.	.
COCCn1c(SCCCC(=O)c2ccc(Br)cc2)nnc1-c1ccncc1	-12	1	10	-12	.	.
CC(=O)N1Cc2ccccc2CC1C(=O)NCc1ccccc1F (stereo not given)	.	0	8	12	.	.
SMILES	EBV gp42 inh	MEX-5 binding	EBNA-1 inh	ZTA counter	EBNA-1 inh conf	ZTA counter trip
COc1ccc(NC(=O)Nc2ccccc2F)cc1Cl	2	1	89*	-22	22	14
CCCCC(=O)Nc1ccc2oc(-c3cccnc3)nc2c1	.	-1	-8	3	.	.
CCn1cc(/C=N/NC(=O)c2cc3c(ccc4ccccc43)o2)c2ccccc21	-7	2	62*	-2	8	10
COCCn1c(Cc2ccccc2)nnc1SCC(=O)NC(C)C	-10	2	87*	19	3	3
COc1ccc(CNc2ncnc(N)n2)cc1	-18	0	1	-6	.	.
O=Cc1cn(CC(=O)N2CCCCC2)c2ccccc12	-6	3	-7	-19	.	.
Cc1cc(NC(=O)COC(=O)c2oc3c(ccc4ccccc43)c2C)no1	-8	-1	50*	17	56*	4
Cc1ccc2nc(-c3ccccc3)cn2c1	-19	2	7	6	.	.
COc1ccc2cc(/C=N/NC(=O)c3c(Cl)cnn3C)c(Cl)nc2c1	-6	0	-1	-3	.	.
COc1ccc(-c2ccc(C#N)c(SCC(=O)NC3CC3)n2)cc1OC	-5	0	32*	6	13	4
Cc1ccc(NC(=O)COC(=O)/C=C/c2cccs2)cc1	6	1	39*	-1	11	8
Cc1nc(Nc2cccc(Cl)c2)c2oc3ccccc3c2n1	.	2	29*	4	-4	11
O=C(Cn1nnc(-c2ccccc2NC(=O)c2cccs2)n1)Nc1ccccc1	-11	1	28*	3	47*	2
COc1cc2c(cc1OC)CN(C(=O)C1CCCN1S(=O)(=O)c1ccc(F)cc1)CC2 (stereo not given)	.	1	-6	-11	.	.
O=C(NCc1ccc(Cl)cc1)c1cc2c(s1)CS(=O)(=O)C2	.	0	-19	4	.	.
Cc1ccc(C(=O)Nc2nc3ccc(S(C)(=O)=O)cc3s2)cc1C	.	-2	144*	-4	97*	16
COc1ccccc1-c1cc(C(F)(F)F)nc(NCc2ccco2)n1	-19	2	40*	26	0	3
NS(=O)(=O)c1ccc(NC(=O)/C=C/c2ccc3c(c2)OCO3)cc1	-6	-1	44*	33	14	13
O=C(CSc1nc2ncc(Cl)cc2[nH]1)c1c[nH]c2ccccc12	-19	-13	31*	-14	18	8
Cc1ccc(C(=O)C(C)OC(=O)Cn2c(C)csc2=O)cc1 (stereo not given)	.	-2	8	3	.	.
Cc1ccc(NC(=O)COc2ccc(/C=N/NC(=O)CSCc3ccccc3)cc2)cc1	-7	1	11	-18	.	.
COc1ccc(-n2c(SCC(=O)NCCCN3CCCC3=O)nnc2C(C)N2CCCCC2)cc1 (stereo not given)	-4	-2	41*	-3	2	0
O=C1[C@H]2[C@@H](c3ccc(F)cc3)N3C(=O)N(c4cccc(F)c4)C(=O)[C@@]3(Cc3ccccc3)[C@H]2C(=O)N1C1CCCCC1	.	2	81*	6	9	-15
Cc1nc(-c2ccccc2)nc2[nH]c(-c3ccccc3)cc(=O)c12	-14	1	28*	-5	18	-3
Cc1ccc(NC(=O)c2sc3ncn(CC(=O)N4CCN(c5ccccn5)CC4)c(=O)c3c2C)cc1Cl	.	1	31*	-13	-3	-1
COc1ccccc1Nc1ncnc2c1c(C)c(C)n2CCO	.	2	.	.	.	.
